These results are taken from the supplement of paper PMC6135742.

Molecules are shown by their SMILES. Where a name gives a salt, the structure may show the parent alone. In all, about 2,600 compounds were measured (“total cell number (DAPI+ nuclei) relative to DMSO vehicle control”: median about -1.4, lowest 2% from about -23 on). The sample holds the lowest values, similar compounds and a random draw of the others, so the mix is not that of the screen.

This assay relates to jimpy (Plp1 jimpy) mouse iPSC-derived oligodendrocyte progenitor cells. As to the kind of experiment: total cell number (DAPI+ nuclei) relative to DMSO vehicle control (SDs above negative control mean); higher = more surviving cells. The settings on record: 10 µM; 3 days. Here is the method: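 Primary phenotypic screen of >3,000 bioactive compounds (Selleck L1700 and Sigma LO1280 libraries) at a single dose of 10 µM. Compounds were added to jimpy (Plp1 mutant) mouse iPSC-derived OPCs at the start of thyroid hormone-induced oligodendrocyte differentiation, one well per compound in 384-well plates. After 3 days cells were stained for MBP, Sox10 and DAPI and imaged with an Operetta system. MBP+ oligodendrocyte number and total cell number were expressed as the number of SDs above the mean of the DMSO negative control on the same plate (n=16 control wells per plate). Hits were defined as >=4 SD for oligodendrocytes and >=2 SD for total cells.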
Consider `Cc1cc(C)c(CNC(=O)c2cc(-c3ccc(CN4CCOCC4)cc3)cc3c2cnn3C2CCCC2)c(=O)[nH]1`, for which the total cell number was 7.3. The figure for `CCNC(=O)c1noc(-c2cc(C(C)C)c(O)cc2O)c1-c1ccc(CN2CCOCC2)cc1` is -26.3. `CCN(c1cc(-c2ccc(CN3CCOCC3)cc2)cc(C(=O)NCc2c(C)cc(C)[nH]c2=O)c1C)C1CCOCC1`: the total cell number worked out at 2.45. Compound `CN[C@@H](C)C(=O)N[C@H](C(=O)N1CCC[C@H]1C(=O)Nc1snnc1-c1ccccc1)C1CCCCC1` returned a total cell number of -4.08. In turn, `O=S(=O)(O)Oc1ccc(C(c2ccc(OS(=O)(=O)O)cc2)c2ccccn2)cc1` [Sodium Picosulfate] displayed a total cell number of 0.486. The compound `O=C(O)C(=O)O.[NH-][C@@H]1CCCC[C@H]1[NH-].[Pt+2]` [Oxaliplatin] had a total cell number of -23.4.

`COc1ccc2c(Oc3ccc(NC(=O)c4c(C)n(CC(C)(C)O)n(-c5ccccc5)c4=O)nc3)ccnc2c1` registered a total cell number of -3.37. Take `CCOC(=O)CC(=O)N1CCSC1COc1ccccc1OC` (stereo not drawn) [Moguisteine]: the total cell number was -1.39. As to `NC1(c2ccc(-c3nc4ccn5c(=O)[nH]nc5c4cc3-c3ccccc3)cc2)CCC1`, the total cell number was -25.6. Compound `CC1=C(C(=O)O)N2C(=O)[C@@H](NC(=O)[C@H](N)C3=CCC=CC3)[C@H]2SC1` [Cephradine] returned a total cell number of -1.61. The figure for `CN(C)CCC(c1ccc(Cl)cc1)c1ccccn1` (racemic) [(±)-Chlorpheniramine maleate] is -2.22; for `CCOc1cc2ncc(C#N)c(Nc3ccc(F)c(Cl)c3)c2cc1NC(=O)/C=C/CN(C)C` [Pelitinib (EKB-569)] it is -27.4.

Compound `COc1cc2ncnc(Nc3ccc(F)c(Cl)c3)c2cc1OCCCN1CCOCC1` [Gefitinib (ZD1839)] showed a total cell number of -20.6. The figure for `CCOc1cc(C(=O)Nc2ccc(Cl)c(-c3nc4ccccc4[nH]3)c2)cc(OCC)c1OCC` is -2.15. Consider `CCOc1cc2ncc(C#N)c(Nc3ccc(OCc4ccccn4)c(Cl)c3)c2cc1NC(=O)/C=C/CN(C)C` [Neratinib (HKI-272)], for which the total cell number is -12.8. The figure for `CN(C)C/C=C/C(=O)Nc1cc2c(Nc3ccc(F)c(Cl)c3)ncnc2cc1O[C@H]1CCOC1` [Afatinib (BIBW2992)] is -25.6. Take `COc1cc2ncnc(Nc3ccc(F)c(Cl)c3)c2cc1NC(=O)/C=C/CN1CCCCC1`: the total cell number was -11.6. For `COc1cc2ncnc(Nc3ccc(Cl)cc3F)c2cc1OC`, the total cell number is -8.14.

`C=CC(=O)Nc1ccc2ncnc(Nc3ccc(OCc4cccc(F)c4)c(Cl)c3)c2c1` registered a total cell number of -12.9. With `COc1cc2c(Oc3ccc(NC(=O)C4(C(=O)Nc5ccc(F)cc5)CC4)cc3F)ccnc2cc1OCCCN1CCOCC1`, the total cell number is -27. Turning to `COc1cc2nccc(Oc3ccc(NC(=O)C4(C(=O)Nc5ccc(F)cc5)CC4)cc3)c2cc1OC`, the total cell number is -20. `C=CC(=O)Nc1cc2c(Nc3ccc(F)c(Cl)c3)ncnc2cc1OCCCN1CCOCC1` [Canertinib (CI-1033)]: the total cell number is -24.4.

As for `COc1cc(C(C)=O)ccc1OCCCN1CCC(c2noc3cc(F)ccc23)CC1` [Iloperidone], the total cell number was -2.6.
